# Source: PubChem BioAssay (EPA / NIEHS)
# Results filed as inconclusive are left out. The source made the active and inactive calls. The calls were made as follows, unless noted: active = hit-call score of the fitted dose curve at least 0.9, where 1 is the maximum; inconclusive = response in the unintended direction; inactive = score below 0.9.
# Tests used:
# [1] = target: Bile acid receptor (Homo sapiens) (UniProt Q96RI1); assay: OT_FXR_FXRSRC1_0480: Odyssey Thera (OT) 8-hour HEK293T Protein-Complementation Assay for Farnesoid X receptor/SRC-1 Co-activator (AID 2283383)
# In short: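 HEK293T cells expressing FXR and SRC-1 fused to reporter fragments were dosed with compound for 8 h; fluorescence from the reconstituted reporter marked co-activator recruitment. Gain of signal was fitted against the DMSO baseline.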
# [2] = target: Retinoic acid receptor RXR-alpha (Homo sapiens) (UniProt P19793); assay: OT_NURR1_NURR1RXRa_1440: Odyssey Thera (OT) 24-hour HEK293T Protein Complementation Assay for Nurr1/retinoid X receptor (RXR) (AID 2283386)
# In short: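 HEK293T cells were dosed with compound and read 24 h later by fluorescence intensity in a protein-fragment complementation format, where Nurr1–RXRα interaction reconstitutes a split reporter. Activity was fitted as gain of signal relative to DMSO baseline.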
# [3] = target: Peroxisome proliferator-activated receptor gamma (Homo sapiens) (UniProt P37231); assay: OT_PPARg_PPARgSRC1_0480: Odyssey Thera (OT) 8-hour Protein-Complementation Assay for Peroxisome Proliferator-activated Receptor Gamma / SRC-1 Co-activator (AID 2283387);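 also: nuclear to cytoplasmic split Venus YFP fluorescence ratio reporting PPARg SRC-1 interaction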
# In short: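 HEK293T transiently transfected with PPARg and SRC-1 fused to Venus YFP fragments, compounds 8 h at 37C. Fixed, Draq5-stained cells imaged; nuclear/cytoplasmic 488 nm fluorescence ratio over at least 350 cells per image; gain fitted versus DMSO.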
# [4] = target: Peroxisome proliferator-activated receptor gamma (Homo sapiens) (UniProt P37231); assay: OT_PPARg_PPARgSRC1_1440: Odyssey Thera (OT) 24-hour Protein-Complementation Assay for Peroxisome Proliferator-activated Receptor Gamma/ SRC-1 Co-activator (AID 2283388)
# In short: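 Transient HEK293T, YFP fragments 1-158/159-239 (mutant IFP1/IFP2) fused to PPARg/SRC-1; 24 h dosing; fix 4% formaldehyde, Draq5; Opera imaging 488/635 nm; N/C ratio, gain vs DMSO.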
# [5] = target: Bile acid receptor (Homo sapiens) (UniProt Q96RI1); assay: OT_FXR_FXRSRC1_1440: Odyssey Thera (OT) 24-hour HEK293T Protein-Complementation Assay for Farnesoid X receptor/SRC-1 Co-activator (AID 2283384)
# In short: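 HEK293T cells were dosed with compound and read 24 h later by fluorescence intensity from protein-fragment complementation reporting FXR/SRC-1 co-activator interaction. Gain of signal was fitted relative to DMSO negative control as baseline.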
# [6] = target: Retinoic acid receptor RXR-alpha (Homo sapiens) (UniProt P19793); assay: OT_NURR1_NURR1RXRa_0480: Odyssey Thera (OT) 8-hour HEK293T Protein Complementation Assay for Nurr1/retinoid X receptor (RXR) (AID 2283385)
# In short: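 HEK293T cells expressing Nurr1 and RXRα fused to reporter fragments were dosed with compound for 8 hours. Complex formation was read as fluorescence intensity and analysed as gain of signal against DMSO as baseline.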
# [7] = CEETOX_H295R_11DCORT: CeeTox H295R High-throughput Steroidogenesis Assay for 11-Deoxycortisol (11DCORT) (AID 2283432; active = hit-call score of the fitted dose curve at least 0.9, where 1 is the maximum; inactive = score below 0.9;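 as to AC50: 11-deoxycortisol secreted into the medium measured by LC-MS/MS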); conditions: actives raise or lower the signal
# In short: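 H295R cells prestimulated 48 h with 10 uM forskolin, then exposed 48 h to chemical in 0.1% DMSO. 11-Deoxycortisol in medium quantified by HPLC-MS/MS after MTBE extraction; bidirectional fit versus DMSO. MTT viability read in same wells.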
# [8] = CEETOX_H295R_OHPREG: CeeTox H295R High-throughput Steroidogenesis Assay for OH-Pregnenolone (OHPREG) (AID 2283434; active = hit-call score of the fitted dose curve at least 0.9, where 1 is the maximum; inactive = score below 0.9); conditions: actives raise or lower the signal
# In short: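 Human adrenal H295R cells were prestimulated 48 h with 10 uM forskolin, then exposed 48 h to chemical in 0.1% DMSO. Medium 17alpha-hydroxypregnenolone was quantified by HPLC-MS/MS after MTBE extraction; bidirectional fitting versus DMSO baseline.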
# [9] = CEETOX_H295R_OHPROG: CeeTox H295R High-throughput Steroidogenesis Assay for OH-Progesterone (OHPROG) (AID 2283435; active = hit-call score of the fitted dose curve at least 0.9, where 1 is the maximum; inactive = score below 0.9); conditions: actives raise or lower the signal
# In short: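 H295R human adrenal cells were prestimulated 48 h with 10 uM forskolin, then exposed 48 h to test chemical (0.1% DMSO final). 17alpha-hydroxyprogesterone in medium was measured by HPLC-MS/MS after MTBE extraction; bidirectional fitting vs DMSO.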
# [10] = CEETOX_H295R_CORTIC: CeeTox H295R High-throughput Steroidogenesis Assay for Corticosterone (CORTIC) (AID 2283437; active = hit-call score of the fitted dose curve at least 0.9, where 1 is the maximum; inactive = score below 0.9;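 also: corticosterone secreted into medium quantified by mass spectrometry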); conditions: actives raise or lower the signal
# In short: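 H295R cells were prestimulated 48 h with 10 uM forskolin, then exposed 48 h to test chemical in 0.1% DMSO. Medium corticosterone was MTBE-extracted and quantified by HPLC-MS/MS; bidirectional fit versus DMSO baseline.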
# [11] = CEETOX_H295R_CORTISOL: CeeTox H295R High-throughput Steroidogenesis Assay for Cortisol (AID 2283438; active = hit-call score of the fitted dose curve at least 0.9, where 1 is the maximum; inactive = score below 0.9;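 also: cortisol secreted into medium quantified by LC-MS/MS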); conditions: actives raise or lower the signal
# In short: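 H295R human adrenal cells were prestimulated 48 h with 10 uM forskolin, then exposed 48 h to test chemical (0.1% DMSO final). Medium cortisol was quantified by HPLC-MS/MS after MTBE extraction; bidirectional fitting relative to DMSO baseline.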
# [12] = CEETOX_H295R_DOC: CeeTox H295R High-throughput Steroidogenesis Assay for DOC (AID 2283439; active = hit-call score of the fitted dose curve at least 0.9, where 1 is the maximum; inactive = score below 0.9); conditions: actives raise or lower the signal
# In short: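 H295R adrenal cells prestimulated 48 h with 10 uM forskolin, then exposed 48 h to test chemical (0.1% DMSO final). Medium 11-deoxycorticosterone extracted with MTBE, quantified by HPLC-MS/MS; bidirectional fit versus DMSO baseline; MTT viability in same wells.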
# [13] = CEETOX_H295R_PROG: CeeTox H295R High-throughput Steroidogenesis Assay for Progesterone (PROG) (AID 2283442; active = hit-call score of the fitted dose curve at least 0.9, where 1 is the maximum; inactive = score below 0.9;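 as to AC50: human H295R adrenal cells primed with 10 µM forskolin before dosing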); conditions: actives raise or lower the signal
# In short: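 Adrenal H295R line, forskolin-stimulated (10 uM, 48 h) before dosing. 48 h exposure, 0.1% DMSO vehicle. Secreted progesterone by reverse-phase HPLC with ESI+ MS/MS quantification; DMSO-normalised bidirectional curve fit.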
# [14] = CEETOX_H295R_ANDR: CeeTox H295R High-throughput Steroidogenesis Assay for Androstenedione (ANDR) (AID 2283436; active = hit-call score of the fitted dose curve at least 0.9, where 1 is the maximum; inactive = score below 0.9); conditions: actives raise or lower the signal
# In short: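 H295R human adrenal cells (passages ≤10) were exposed to test chemicals for 48 h; androstenedione in medium was MTBE-extracted and quantified by HPLC-MS/MS against a 7-point standard curve. Bidirectional fitting used DMSO as baseline.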
# Chain of Bile acid receptor (Homo sapiens) (Q96RI1 whole entry, looked up, the tested form may be a part): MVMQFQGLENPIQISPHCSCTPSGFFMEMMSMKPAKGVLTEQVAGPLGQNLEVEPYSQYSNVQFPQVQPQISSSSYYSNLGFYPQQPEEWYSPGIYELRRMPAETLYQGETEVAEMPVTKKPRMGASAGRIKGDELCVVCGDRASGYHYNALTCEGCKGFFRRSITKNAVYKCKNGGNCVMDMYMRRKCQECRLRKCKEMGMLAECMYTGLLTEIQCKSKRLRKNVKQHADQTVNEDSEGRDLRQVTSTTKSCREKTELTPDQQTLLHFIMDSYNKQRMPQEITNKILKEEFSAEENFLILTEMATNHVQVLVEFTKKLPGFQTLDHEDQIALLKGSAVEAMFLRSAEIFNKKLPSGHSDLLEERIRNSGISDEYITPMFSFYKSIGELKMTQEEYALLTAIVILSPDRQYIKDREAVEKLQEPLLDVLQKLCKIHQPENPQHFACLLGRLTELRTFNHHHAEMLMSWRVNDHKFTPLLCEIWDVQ
# Chain of Peroxisome proliferator-activated receptor gamma (Homo sapiens) (P37231 whole entry, looked up, the tested form may be a part): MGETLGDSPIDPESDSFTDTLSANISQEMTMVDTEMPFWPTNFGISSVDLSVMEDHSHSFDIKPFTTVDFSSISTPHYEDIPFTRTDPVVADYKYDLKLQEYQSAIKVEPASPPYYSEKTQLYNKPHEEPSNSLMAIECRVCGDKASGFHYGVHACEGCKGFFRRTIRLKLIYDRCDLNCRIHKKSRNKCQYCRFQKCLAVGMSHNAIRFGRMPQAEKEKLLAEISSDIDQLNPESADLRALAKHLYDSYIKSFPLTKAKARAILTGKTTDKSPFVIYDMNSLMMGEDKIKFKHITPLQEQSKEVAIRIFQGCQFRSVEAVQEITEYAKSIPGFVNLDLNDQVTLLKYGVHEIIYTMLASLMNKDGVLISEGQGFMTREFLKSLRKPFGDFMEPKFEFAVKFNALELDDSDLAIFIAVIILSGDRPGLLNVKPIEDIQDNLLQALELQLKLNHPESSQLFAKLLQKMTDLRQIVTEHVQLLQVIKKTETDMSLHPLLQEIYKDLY
# Chain of Retinoic acid receptor RXR-alpha (Homo sapiens) (P19793 whole entry, looked up, the tested form may be a part): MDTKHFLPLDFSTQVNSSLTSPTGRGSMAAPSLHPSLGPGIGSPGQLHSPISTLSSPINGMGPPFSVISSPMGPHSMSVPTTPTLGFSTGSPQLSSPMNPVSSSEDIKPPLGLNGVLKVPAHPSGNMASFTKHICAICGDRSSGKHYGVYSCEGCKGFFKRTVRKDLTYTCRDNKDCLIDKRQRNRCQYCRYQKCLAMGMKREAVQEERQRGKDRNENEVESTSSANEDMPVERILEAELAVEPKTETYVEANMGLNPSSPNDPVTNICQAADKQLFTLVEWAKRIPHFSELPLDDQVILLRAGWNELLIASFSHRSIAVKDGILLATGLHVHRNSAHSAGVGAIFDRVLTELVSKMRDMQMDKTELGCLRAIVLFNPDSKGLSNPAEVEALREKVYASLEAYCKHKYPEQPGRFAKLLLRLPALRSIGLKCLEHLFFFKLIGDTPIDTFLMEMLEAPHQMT
structure (smiles),measurement,setting,value
C=C1C[C@]23C[C@@]1(O)CC[C@H]2[C@@]12C=C[C@H](O)[C@@](C)(C(=O)O1)[C@H]2[C@@H]3C(=O)O,outcome,[1],inactive
same,outcome,[2],inactive
same,outcome,[3],inactive
same,outcome,[4],inactive
CCNCCO,outcome,[5],inactive
same,outcome,[2],inactive
same,outcome,[3],inactive
same,outcome,[4],inactive
CC(=O)O[C@H]1C[C@@H]2CC[C@@]1(C)C2(C)C,outcome,[1],inactive
same,outcome,[6],inactive
same,outcome,[3],inactive
same,outcome,[4],inactive
CCC1(C)NC(=O)NC1=O (stereo not given),outcome,[1],inactive
same,outcome,[2],inactive
same,outcome,[3],inactive
same,outcome,[4],inactive
CC(C)CCOC(=O)c1ccccc1,outcome,[1],inactive
same,outcome,[2],inactive
same,outcome,[3],inactive
same,outcome,[4],inactive
CS(C)=O,outcome,[5],inactive
same,outcome,[6],inactive
same,outcome,[2],inactive
same,outcome,[3],inactive
same,outcome,[4],inactive
CN1CCOCC1,outcome,[6],inactive
same,outcome,[2],inactive
same,outcome,[3],inactive
same,outcome,[4],inactive
COS(=O)(=O)O,outcome,[1],inactive
same,outcome,[2],inactive
COCCOCCOCCO,outcome,[6],inactive
same,outcome,[2],inactive
CCCOCCO,outcome,[5],inactive
same,outcome,[2],inactive
same,outcome,[3],inactive
same,outcome,[4],inactive
CN1C(=O)c2ccccc2C1=O,outcome,[6],inactive
same,outcome,[2],inactive
same,outcome,[3],inactive
same,outcome,[4],inactive
O=Cc1ccccc1S(=O)(=O)O,outcome,[6],inactive
same,outcome,[2],inactive
same,outcome,[3],inactive
same,outcome,[4],inactive
CC(C=O)Cc1ccc(C(C)(C)C)cc1 (stereo not given),outcome,[5],inactive
same,outcome,[6],inactive
same,outcome,[2],inactive
same,outcome,[3],inactive
same,outcome,[4],inactive
CCCCCCCCC=CCCCCCCCC1=NCCN1CCO,outcome,[3],inactive
same,outcome,[4],inactive
CCCCCC(=O)CC,outcome,[6],inactive
same,outcome,[2],inactive
same,outcome,[3],inactive
same,outcome,[4],inactive
CC(CN=Cc1ccccc1O)N=Cc1ccccc1O (stereo not given),outcome,[3],inactive
same,outcome,[4],inactive
same,AC50,[7],3.89 µM (active)
same,outcome,[8],inactive
same,AC50,[9],1.97 µM (active)
same,outcome,[10],inactive
same,AC50,[11],4.06 µM (active)
same,AC50,[12],1.7 µM (active)
same,outcome,[13],inactive
CCCCC(CC)COC(C)=O (stereo not given),outcome,[6],inactive
same,outcome,[2],inactive
same,outcome,[3],inactive
same,outcome,[4],inactive
CC=Cc1ccc(OCC)c(O)c1,outcome,[7],inactive
same,outcome,[8],inactive
same,AC50,[9],11 µM (active)
same,outcome,[10],inactive
same,outcome,[11],inactive
same,outcome,[12],inactive
same,AC50,[13],20.7 µM (active)
C=C(C)[C@@H]1CC=C(C)C(=O)C1,outcome,[6],inactive
same,outcome,[2],inactive
same,outcome,[4],inactive
COc1ccc(N=Nc2cc(C)c(N=Nc3ccc(S(=O)(=O)O)cc3)cc2OC)cc1,outcome,[3],inactive
same,outcome,[4],inactive
same,outcome,[7],inactive
same,outcome,[8],inactive
same,AC50,[9],34.6 µM (active)
same,outcome,[10],inactive
same,outcome,[11],inactive
same,outcome,[12],inactive
same,AC50,[13],50 µM (active)
CCOc1ccc(N=Nc2ccc(C=Cc3ccc(N=Nc4ccc(OCC)cc4)cc3S(=O)(=O)O)c(S(=O)(=O)O)c2)cc1,outcome,[6],inactive
same,outcome,[2],inactive
same,outcome,[3],inactive
same,outcome,[4],inactive
O=C(c1ccccc1)C(O)c1ccccc1 (stereo not given),outcome,[3],inactive
same,outcome,[4],inactive
CN(C)c1cccc(O)c1,outcome,[2],inactive
same,outcome,[3],inactive
same,outcome,[4],inactive
CCC(C)c1cc([N+](=O)[O-])cc([N+](=O)[O-])c1OC(=O)OC(C)C (stereo not given),outcome,[7],inactive
same,outcome,[8],inactive
same,outcome,[9],inactive
same,outcome,[14],inactive
same,outcome,[10],inactive
same,outcome,[11],inactive
same,outcome,[12],inactive
same,outcome,[13],inactive
